Test results reported in the supplement of paper PMC10849652.
The full data set covers some 7,900 targets. This sample favours those with a hit. About 0.6% of all pairs of compound and target were hits. Values without a mark were called inactive.

What was measured:
Assay in all cases: log2 fold change, soluble protein after heating vs DMSO (PISA); higher = thermal stabilisation; K562 cells, 10 uM, 30 min; active = over 0.2 and 3.5 SD of the protein, either way, in both replicates (recomputed)
[1] = compound: C1COCCN1CCN2C3=CC=CC=C3N=C2NC(=O)C4=CC(=CC=C4)[N+](=O)[O-] [IRAK-1-4 Inhibitor I]
Outline: (§1)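 K562 cells (2×10^6 cells/mL) were treated with 10 μM compound for 30 min, and aliquots were heated for 3 min over 48°C-58°C. Pooled aliquots were extracted in PBS with 0.5% NP-40 at 4°C, and the supernatant after 21,000xg for 90 min was measured by TMTpro 16plex LC-MS/MS with channel sums equalised. Reported thermal stability, relative to control samples and from duplicates, is a log2 fold change.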

[2] = compound: C=CC(=O)N1CCC[C@@H](n2nc(-c3ccc(Oc4ccccc4)cc3)c3c(N)ncnc32)C1 [ibrutinib]
Outline: as §1

[3] = compound: CC(=O)c1cnc2ccc(-c3cc(Cl)c(O)c(Cl)c3)nc2c1N[C@H]1CC[C@H](CN(C)C)CC1
Outline: as §1

[4] = compound: CC(C)(C)Cn1c(N)nc2ccc(-c3[nH]c(C(C)(C)C)nc3-c3ccc(F)cc3)nc21 [ralimetinib]
Outline: as §1

[5] = compound: CC(C)(O)CC(=O)NCCn1ccc2ncnc(Nc3ccc(Oc4cccc(C(F)(F)F)c4)c(Cl)c3)c21
Outline: as §1

[6] = compound: CC(C)C1=C2N=C(C=C(N2N=C1)NCC3=CC=CC=C3)NCCCCCCN
Outline: as §1

[7] = compound: CC(C)C[C@@H](C=O)NC(=O)[C@H](CC(C)C)NC(=O)[C@H](CC(C)C)NC(=O)OCc1ccccc1
Outline: as §1

[8] = compound: CC(C)N(C[C@H]1O[C@@H](n2cnc3c(N)ncnc32)[C@H](O)[C@@H]1O)[C@H]1C[C@@H](CCc2nc3cc(C(C)(C)C)ccc3[nH]2)C1 [pinometostat]
Outline: as §1

[9] = compound: CC1=C(C2=C(C=C1)C(=O)C3=CC=CC=C3N2CCCN)C
Outline: as §1

[10] = compound: CC1=C(C=C(C=C1)NC(=O)C2=CC(=CC=C2)C(C)(C)C#N)NC3=CC4=C(C=C3)N=CN(C4=O)C
Outline: as §1

[11] = compound: CC1=C(C=C(C=C1)NC(=O)C2=CC(=CC=C2)N(C)C)NC(=O)C3=CC=C(C=C3)O
Outline: as §1

[12] = compound: CC1=CC=C(C=C1)SC2=C3C=C(SC3=CN=C2)C(=O)N
Outline: as §1

[13] = compound: CC1=NC(=CC=C1)C2=C(N=C(N2)C(C)(C)C)C3=CC4=NC=CN=C4C=C3
Outline: as §1

[14] = compound: CCCCN(Cc1ccc(C(=O)NO)cc1)C(=O)Nc1ccccc1 [Nexturastat A]
Outline: as §1

[15] = compound: CCCS(=O)(=O)Nc1ccc(F)c(C(=O)c2c[nH]c3ncc(Cl)cc23)c1F
Outline: as §1

[16] = compound: CCCc1cc(C)[nH]c(=O)c1CNC(=O)c1cc(-c2ccnc(N3CCN(C)CC3)c2)cc2c1cnn2C(C)C
Outline: as §1

[17] = compound: CCN(CC)Cc1ccc2cc(COC(=O)Nc3ccc(C(=O)NO)cc3)ccc2c1 [givinostat]
Outline: as §1

[18] = compound: CCN(CCCOc1ccc2c(Nc3cc(CC(=O)Nc4cccc(F)c4)[nH]n3)ncnc2c1)CCOP(=O)(O)O [barasertib]
Outline: as §1

[19] = compound: CC1=C(C(CC(=O)N1)C2=CC=C(C=C2)C(F)(F)F)C(=O)NC3=C(C=C4C(=C3)C=NN4)F
Outline: as §1

[20] = compound: CCCS(=O)(=O)Nc1ccc(F)c(C(=O)c2c[nH]c3ncc(-c4ccc(Cl)cc4)cc23)c1F [vemurafenib]
Outline: as §1

Sequence of UniProt Q14157 (Q14157 whole entry, looked up): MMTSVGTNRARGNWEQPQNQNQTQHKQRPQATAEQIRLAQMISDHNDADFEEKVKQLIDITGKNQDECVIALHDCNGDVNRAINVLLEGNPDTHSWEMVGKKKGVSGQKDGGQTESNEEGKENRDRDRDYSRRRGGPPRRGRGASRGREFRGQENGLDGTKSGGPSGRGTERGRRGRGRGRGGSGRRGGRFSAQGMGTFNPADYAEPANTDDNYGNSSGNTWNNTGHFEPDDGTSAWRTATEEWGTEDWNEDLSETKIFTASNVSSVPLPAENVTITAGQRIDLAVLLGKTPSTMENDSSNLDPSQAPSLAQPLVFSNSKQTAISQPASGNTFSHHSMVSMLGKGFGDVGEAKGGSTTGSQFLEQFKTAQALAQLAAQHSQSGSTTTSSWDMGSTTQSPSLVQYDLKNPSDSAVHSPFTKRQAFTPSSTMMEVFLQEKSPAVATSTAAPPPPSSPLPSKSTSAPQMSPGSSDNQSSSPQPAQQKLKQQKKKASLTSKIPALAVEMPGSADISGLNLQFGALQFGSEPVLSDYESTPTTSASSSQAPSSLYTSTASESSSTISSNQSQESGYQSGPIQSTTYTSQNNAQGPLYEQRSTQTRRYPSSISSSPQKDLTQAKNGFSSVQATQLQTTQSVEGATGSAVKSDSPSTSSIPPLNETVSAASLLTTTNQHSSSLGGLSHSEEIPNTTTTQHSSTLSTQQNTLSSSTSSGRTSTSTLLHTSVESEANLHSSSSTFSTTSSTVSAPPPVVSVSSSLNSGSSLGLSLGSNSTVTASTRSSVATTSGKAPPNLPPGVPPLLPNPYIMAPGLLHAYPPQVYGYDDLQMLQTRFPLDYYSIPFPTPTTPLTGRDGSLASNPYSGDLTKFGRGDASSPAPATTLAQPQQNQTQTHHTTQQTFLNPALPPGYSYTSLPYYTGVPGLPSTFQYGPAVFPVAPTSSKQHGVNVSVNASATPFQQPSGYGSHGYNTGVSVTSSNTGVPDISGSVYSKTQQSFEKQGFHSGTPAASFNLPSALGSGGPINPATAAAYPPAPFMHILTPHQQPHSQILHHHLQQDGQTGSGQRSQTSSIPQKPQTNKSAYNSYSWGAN
Sequence of UniProt P18887 (P18887 whole entry, looked up): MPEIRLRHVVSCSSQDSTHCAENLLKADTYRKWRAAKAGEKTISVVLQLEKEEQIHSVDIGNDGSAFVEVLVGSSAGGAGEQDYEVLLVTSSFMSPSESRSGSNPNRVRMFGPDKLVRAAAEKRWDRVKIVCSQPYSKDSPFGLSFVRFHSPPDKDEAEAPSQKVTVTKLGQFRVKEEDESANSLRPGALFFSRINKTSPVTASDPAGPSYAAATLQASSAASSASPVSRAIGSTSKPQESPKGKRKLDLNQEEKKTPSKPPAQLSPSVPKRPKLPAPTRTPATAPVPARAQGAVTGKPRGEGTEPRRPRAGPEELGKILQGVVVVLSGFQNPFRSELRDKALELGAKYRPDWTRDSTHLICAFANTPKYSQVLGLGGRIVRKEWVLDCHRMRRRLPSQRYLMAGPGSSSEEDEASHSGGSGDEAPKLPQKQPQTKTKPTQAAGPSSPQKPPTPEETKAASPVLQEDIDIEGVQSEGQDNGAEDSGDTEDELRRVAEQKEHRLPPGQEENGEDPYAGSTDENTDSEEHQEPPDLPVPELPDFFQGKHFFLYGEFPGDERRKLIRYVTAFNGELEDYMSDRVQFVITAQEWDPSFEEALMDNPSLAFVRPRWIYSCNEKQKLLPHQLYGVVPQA
Sequence of UniProt Q7Z3J2 (Q7Z3J2 whole entry, looked up): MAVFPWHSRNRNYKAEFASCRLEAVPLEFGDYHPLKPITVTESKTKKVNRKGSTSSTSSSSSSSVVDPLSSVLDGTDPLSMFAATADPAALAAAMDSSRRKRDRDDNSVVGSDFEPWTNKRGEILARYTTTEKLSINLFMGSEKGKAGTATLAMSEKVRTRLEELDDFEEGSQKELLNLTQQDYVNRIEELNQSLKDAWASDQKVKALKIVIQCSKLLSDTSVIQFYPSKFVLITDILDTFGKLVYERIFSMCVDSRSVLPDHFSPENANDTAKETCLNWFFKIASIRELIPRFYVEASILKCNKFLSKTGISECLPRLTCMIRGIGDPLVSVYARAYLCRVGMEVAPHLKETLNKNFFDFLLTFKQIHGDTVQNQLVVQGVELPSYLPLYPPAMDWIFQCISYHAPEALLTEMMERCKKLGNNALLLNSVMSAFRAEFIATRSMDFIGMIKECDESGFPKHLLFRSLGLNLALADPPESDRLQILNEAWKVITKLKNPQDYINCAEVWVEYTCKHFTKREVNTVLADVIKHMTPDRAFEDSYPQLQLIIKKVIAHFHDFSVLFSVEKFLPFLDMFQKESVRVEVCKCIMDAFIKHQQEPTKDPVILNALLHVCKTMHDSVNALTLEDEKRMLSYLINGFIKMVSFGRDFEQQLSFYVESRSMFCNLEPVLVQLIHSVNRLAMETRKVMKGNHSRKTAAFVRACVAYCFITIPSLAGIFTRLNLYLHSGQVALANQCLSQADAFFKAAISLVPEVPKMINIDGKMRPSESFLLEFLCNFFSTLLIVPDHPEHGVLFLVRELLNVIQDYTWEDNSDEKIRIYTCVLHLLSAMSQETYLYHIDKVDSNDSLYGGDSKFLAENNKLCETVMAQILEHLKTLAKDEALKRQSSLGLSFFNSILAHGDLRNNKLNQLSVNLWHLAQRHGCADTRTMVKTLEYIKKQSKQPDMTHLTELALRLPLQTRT
Sequence of UniProt Q9HCN3 (Q9HCN3 whole entry, looked up): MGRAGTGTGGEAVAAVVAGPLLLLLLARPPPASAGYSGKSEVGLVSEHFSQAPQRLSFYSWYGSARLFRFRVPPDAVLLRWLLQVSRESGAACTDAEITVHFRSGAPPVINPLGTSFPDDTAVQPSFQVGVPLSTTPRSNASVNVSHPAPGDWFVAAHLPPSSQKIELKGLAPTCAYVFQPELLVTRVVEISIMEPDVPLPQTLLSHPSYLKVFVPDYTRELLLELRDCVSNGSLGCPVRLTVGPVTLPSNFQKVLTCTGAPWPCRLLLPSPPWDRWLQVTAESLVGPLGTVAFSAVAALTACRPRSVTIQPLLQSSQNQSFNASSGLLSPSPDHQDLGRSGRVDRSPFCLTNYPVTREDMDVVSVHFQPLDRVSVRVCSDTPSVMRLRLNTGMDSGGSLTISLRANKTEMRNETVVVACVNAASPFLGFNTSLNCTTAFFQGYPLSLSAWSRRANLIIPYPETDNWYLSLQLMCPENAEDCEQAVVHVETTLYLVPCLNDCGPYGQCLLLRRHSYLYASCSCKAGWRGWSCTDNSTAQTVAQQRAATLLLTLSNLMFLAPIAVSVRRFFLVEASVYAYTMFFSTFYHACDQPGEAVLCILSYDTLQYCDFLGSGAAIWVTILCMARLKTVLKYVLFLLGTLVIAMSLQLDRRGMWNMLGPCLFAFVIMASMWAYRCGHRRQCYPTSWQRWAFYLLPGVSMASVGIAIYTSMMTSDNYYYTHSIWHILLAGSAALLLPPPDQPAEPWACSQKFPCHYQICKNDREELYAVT
Sequence of UniProt Q8N3P4 (Q8N3P4 whole entry, looked up): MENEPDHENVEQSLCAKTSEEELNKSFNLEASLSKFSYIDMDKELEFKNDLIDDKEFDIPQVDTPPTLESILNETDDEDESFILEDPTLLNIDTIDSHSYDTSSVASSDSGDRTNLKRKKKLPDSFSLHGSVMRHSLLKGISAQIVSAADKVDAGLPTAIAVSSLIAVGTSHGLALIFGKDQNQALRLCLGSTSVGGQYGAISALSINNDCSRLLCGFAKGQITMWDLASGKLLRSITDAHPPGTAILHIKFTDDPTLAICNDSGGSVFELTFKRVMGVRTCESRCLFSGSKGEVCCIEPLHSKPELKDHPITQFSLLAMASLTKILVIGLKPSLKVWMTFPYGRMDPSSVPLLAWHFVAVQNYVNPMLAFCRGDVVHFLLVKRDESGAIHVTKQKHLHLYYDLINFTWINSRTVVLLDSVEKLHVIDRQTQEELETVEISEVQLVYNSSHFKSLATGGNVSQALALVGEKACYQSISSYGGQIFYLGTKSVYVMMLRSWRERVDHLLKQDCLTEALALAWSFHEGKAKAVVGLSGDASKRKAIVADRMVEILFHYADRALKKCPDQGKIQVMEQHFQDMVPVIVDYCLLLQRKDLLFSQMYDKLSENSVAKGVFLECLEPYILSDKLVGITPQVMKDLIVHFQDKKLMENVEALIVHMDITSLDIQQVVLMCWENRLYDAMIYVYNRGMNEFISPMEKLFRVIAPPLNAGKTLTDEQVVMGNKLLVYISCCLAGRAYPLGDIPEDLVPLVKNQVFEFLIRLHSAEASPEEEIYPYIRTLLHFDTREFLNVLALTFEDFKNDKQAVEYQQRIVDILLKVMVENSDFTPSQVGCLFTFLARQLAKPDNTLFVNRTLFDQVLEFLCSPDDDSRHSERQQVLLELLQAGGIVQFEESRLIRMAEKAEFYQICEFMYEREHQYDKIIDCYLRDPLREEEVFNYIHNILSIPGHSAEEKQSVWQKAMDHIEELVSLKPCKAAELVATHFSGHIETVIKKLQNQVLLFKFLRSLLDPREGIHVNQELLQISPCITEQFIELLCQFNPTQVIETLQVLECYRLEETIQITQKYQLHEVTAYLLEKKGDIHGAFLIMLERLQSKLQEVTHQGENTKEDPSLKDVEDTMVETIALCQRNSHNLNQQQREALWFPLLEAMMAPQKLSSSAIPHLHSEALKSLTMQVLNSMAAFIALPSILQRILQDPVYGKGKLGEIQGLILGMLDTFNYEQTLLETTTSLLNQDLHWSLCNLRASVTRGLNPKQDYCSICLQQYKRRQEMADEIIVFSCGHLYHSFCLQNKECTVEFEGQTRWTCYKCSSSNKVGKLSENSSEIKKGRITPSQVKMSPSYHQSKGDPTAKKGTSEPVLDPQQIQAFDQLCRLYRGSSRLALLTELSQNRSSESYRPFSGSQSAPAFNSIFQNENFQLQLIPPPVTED
Sequence of UniProt Q629K1 (Q629K1 whole entry, looked up): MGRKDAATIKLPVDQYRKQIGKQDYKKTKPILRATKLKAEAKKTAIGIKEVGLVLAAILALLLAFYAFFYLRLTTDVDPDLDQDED

| Target | log2 fold change [1] | log2 fold change [2] | log2 fold change [3] | log2 fold change [4] | log2 fold change [5] | log2 fold change [6] | log2 fold change [7] | log2 fold change [8] | log2 fold change [9] | log2 fold change [10] | log2 fold change [11] | log2 fold change [12] | log2 fold change [13] | log2 fold change [14] | log2 fold change [15] | log2 fold change [16] | log2 fold change [17] | log2 fold change [18] | log2 fold change [19] | log2 fold change [20] |
| --- | --- | --- | --- | --- | --- | --- | --- | --- | --- | --- | --- | --- | --- | --- | --- | --- | --- | --- | --- | --- |
| TSC2 (UniProt P49815) | -0.045 | 0.028 | 0.05 | 0.091 | -0.001 | 0.103 | 0.056 | 0.085 | 0.105 | -0.09 | 0.004 | -0.076 | -0.139 | 0.173 | 0.098 | -0.036 | -0.043 | -0.015 |  |  |
| VPS51 (UniProt Q9UID3) | 0.016 | -0.015 | 0.009 | 0.024 | -0.042 | -0.115 | 0.001 | 0.05 | 0.105 | 0 | -0.031 | -0.045 | 0.017 | 0.032 | 0.021 | 0.032 | 0.071 | 0.059 | 0.033 | 0.034 |
| VPS8 (UniProt Q8N3P4) | -0.085 | -0.117 | -0.004 | 0.088 | -0.079 | -0.254 | 0.052 | 0.039 | 0.015 | -0.011 | -0.003 | -0.034 | 0.058 | 0.032 | 0.126 | -0.04 | 0.014 | 0.028 | 0.026 | 0.048 |
| TXNL4B (UniProt Q9NX01) | 0.132 | -0.065 | -0.071 | -0.057 |  | -0.02 | 0.074 | -0.053 | 0.067 | -0.037 | -0.088 | -0.002 | -0.04 |  | 0.024 | -0.06 | 0.014 | 0.306 | 0.026 | 0.453 (active) |
| UBAP2L isoform 5 (UniProt Q14157) | 0.053 | 0.04 | 0.017 | -0.007 | 0.003 | 0.053 | -0.012 | -0.032 | 0.068 | -0.014 | 0.036 | 0.017 | 0.013 | 0.017 | 0.006 | -0.03 | 0.011 | 0.011 | 0.009 | -0.008 |
| TMEM173 (UniProt Q86WV6) | 0.018 | -0.105 | 0.009 | 0.067 | -0.047 | -0.006 | 0.005 | 0.012 | 0.088 | -0.037 | -0.01 | -0.043 | -0.008 | -0.212 | -0.043 | -0.008 | -0.076 | 0.055 | 0.009 | 0.056 |
| VPS35L (UniProt Q7Z3J2) | -0.012 | -0.006 | -0.028 | 0.05 | -0.097 | -0.046 | 0.036 | 0.043 | 0.024 | 0.024 | -0.031 | -0.052 | -0.022 | 0.05 | 0.049 | 0.086 | 0.03 | 0.07 | -0.013 | 0.003 |
| TMEM128 (UniProt Q5BJH2) | -0.046 | -0.025 | 0.45 (active) | -0.036 | -0.051 | 0.028 | 0.108 | 0.122 | 0 | -0.023 | -0.006 | -0.005 | -0.054 | 0.021 | 0.052 |  | 0.249 | -0.004 | 0.001 | -0.279 |
| WAPL isoform 3 (UniProt Q7Z5K2) | -0.086 | -0.002 | -0.05 | -0.072 | -0.057 | -0.339 | 0.125 | 0.054 | -0.056 | -0.038 | -0.109 | 0.056 | -0.006 | -0.134 | 0.083 | -0.054 | 0.149 | 0.201 | -0.003 | 0.097 |
| WDR61 (UniProt Q9GZS3) | 0.037 | -0.015 | -0.057 | -0.049 | 0.008 | -0.016 | -0.009 | 0.028 | 0.004 | -0.026 | 0.024 | 0.001 | -0.027 | -0.035 | -0.115 | -0.02 | 0.026 | 0.038 | 0.013 | -0.072 |
| VWA3B isoform 6 (UniProt Q502W6) | 0.043 | -0.069 | 0.013 | -0.031 | 0 | -0.407 | -0.256 | 0.079 | 0.089 |  | 0.104 | 0.072 | 0 | -0.292 | 0.008 | -0.169 | 0.011 | 0.057 | 0.257 | -0.1 |
| WASHC3 (UniProt Q9Y3C0) | 0.096 | 0.015 | 0.023 | -0.033 | 0.024 | -0.166 | -0.041 | -0.074 | 0.032 | 0.011 | 0.015 | 0.049 | -0.008 | -0.051 | -0.006 | -0.08 | 0.004 | 0.017 | 0.059 | 0.005 |
| VDAC1 (UniProt C9JI87) |  |  | -0.091 | -0.506 | -0.052 | 0.009 | -0.013 |  |  | -0.03 | -0.003 | -0.034 |  | -0.093 | -0.134 | -0.053 | -0.052 | 0.071 | 0.21 |  |
| TRIQK (UniProt Q629K1) | -0.059 | 0.007 |  | -0.011 | -0.054 |  | -0.004 | 0.104 | 0.114 | -0.022 | -0.007 |  | -0.173 | -0.028 |  | 0.014 |  | -0.041 |  |  |
| TMEM8A (UniProt Q9HCN3) |  | 0.06 |  | -0.131 |  | -0.445 (active) | -0.036 |  | 0.044 | 0.101 | 0.017 | -0.047 |  |  | -0.073 | -0.077 | 0.014 | -0.189 | 0.007 | -0.003 |
| XRCC1 (UniProt P18887) | 0.13 |  | 0.027 | -0.115 | -0.368 | -0.066 | 0.432 | 0.41 | -0.047 | 0.049 | 0.063 |  | -0.222 | 0.429 |  |  | 0.01 |  |  |  |
| VDAC1 (UniProt P21796) | 0.07 |  | 0.02 | -0.035 | 0.021 | 0.058 | -0.039 | -0.032 | -0.016 | -0.025 | 0.02 | 0.025 | 0.012 | -0.028 | 0.018 | -0.005 | -0.001 | -0.017 | -0.009 | 0.015 |
